# Biological target: Solute carrier family 2, facilitated glucose transporter member 1 (Homo sapiens) (UniProt P11166)
# Assay: ST_JUDE_LEISH: Cytotoxicity at 2uM final concentration against transgenic Leishmania Mexicana promastigotes LmGLUT1 that are glucose transport deficient and complemented with the human glucose transporter GLUT1. Activity is measured by DNA content using SYBR green in vitro
# Assay type: functional
# Sequence of Solute carrier family 2, facilitated glucose transporter member 1 (Homo sapiens) (P11166 whole entry): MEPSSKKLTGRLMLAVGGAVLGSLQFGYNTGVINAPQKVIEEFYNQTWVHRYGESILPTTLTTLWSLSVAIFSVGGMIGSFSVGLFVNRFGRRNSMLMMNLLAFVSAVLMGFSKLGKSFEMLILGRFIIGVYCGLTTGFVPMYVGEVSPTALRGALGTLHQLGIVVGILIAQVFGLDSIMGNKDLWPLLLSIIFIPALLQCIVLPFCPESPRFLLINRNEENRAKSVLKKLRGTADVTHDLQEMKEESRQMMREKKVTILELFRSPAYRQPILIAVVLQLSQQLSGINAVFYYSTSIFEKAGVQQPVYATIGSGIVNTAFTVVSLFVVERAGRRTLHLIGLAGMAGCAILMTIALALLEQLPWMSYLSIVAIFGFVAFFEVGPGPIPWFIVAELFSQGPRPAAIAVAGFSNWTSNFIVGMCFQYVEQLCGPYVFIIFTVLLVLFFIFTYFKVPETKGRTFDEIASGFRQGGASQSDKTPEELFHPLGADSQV
row,SMILES,inhibition [%]
1,O=C(Nc1ccc(Oc2ccccc2)cc1)N1CCC(CCN2CCC(c3c[nH]c4ccccc34)CC2)CC1,4.42
2,CS(=O)(=O)CCNCc1nc(-c2ccc3ncnc(Nc4ccc(OCc5ccccc5)c(Cl)c4)c3c2)cs1,4.21
3,CCCC[C@H](NC(=O)O[C@H](COc1ccc(OCc2ccccc2)cc1)C(C)(C)C)C(=O)C(=O)Nc1cc[nH]n1,3.68
4,Cc1nc2nc(N)nc(N)c2c(C)c1Cc1ccc(C(N)=O)cc1,1.68
5,Oc1ccccc1N1CCN(c2ccc(-c3nc4ccccc4[nH]3)cn2)CC1,2.48
6,Cc1nc(-c2nc(NCCc3c(C)noc3C)ncc2-c2ccsc2)sc1C,1.02
7,O=C(Nc1cccc([N+](=O)[O-])c1)Nc1ccc(Cl)c(C(F)(F)F)c1,-1.69
8,CN1CCN(Cc2c(O)ccc3c(=O)c(Oc4ccc(C(C)(C)C)cc4)c(C(F)(F)F)oc23)CC1,70.7
9,CC(C)Oc1cc2c(cc1NS(=O)(=O)c1ccc(-c3cccs3)cc1)CCN(C)CC2,5.11
10,COc1ccc(-c2cc(C(=O)N[C@@H](CC3CCCCC3)C(=O)NC3CCCc4ccccc43)ccc2O)cc1 (stereo partly drawn),0.11
11,COc1ccc(Nc2nccc(NCC(O)c3ccc(C(F)(F)F)cc3)n2)cc1 (stereo not drawn),2.9
12,Cc1ccc2ncc(Cl)c(CCN3CCC(NCc4ccc5c(n4)NC(=O)CS5)CC3)c2n1,3.75
13,COCC(=O)Nc1nc2ccccc2[nH]1,2.56
14,COc1ccc2ncc(F)c(CCN3CCC(CNCc4cccc5c4OCO5)CC3)c2n1,2.01
15,NS(=O)(=O)c1cccc(-c2ccc3c(O)ncnc3c2)c1,4.08
16,N=C(N)NC(=O)Nc1ccc(Cl)c([N+](=O)[O-])c1,0.49
17,CC(C)(C)c1ccccc1SC1=C(O)CC2(CCNCC2)OC1=O,0.78
18,Cc1cc(N[C@@H](Cc2ccccc2)C(=O)Nc2ccccc2)nc(NCCN2CCCC2)n1,-2.01
19,O=C(NCC1CCN(Cc2cccc(C(F)(F)F)c2)C1)c1cc(-c2cccc(Cl)c2)cs1 (stereo not drawn),1.83
20,Oc1cccc(Nc2nc(NCc3ccccc3)c3ccccc3n2)c1,22.9

row,SMILES,inhibition [%]
1,Fc1ccc(C=NN=c2cc[nH]c3ccccc23)cc1,11.7
2,N=C(N)NN=Cc1c[nH]c2ccc(-c3ccccc3)cc12,0.57
3,O=C(Nc1nc2cc(S(=O)(=O)NCc3ccc(Cl)c(Cl)c3)ccc2n1CCCN1CCCC1)c1ccc(Cl)cc1,1.48
4,O=C(Nc1ccc(-c2cccc(-c3nc4ccccc4[nH]3)c2)cc1)Nc1ccsc1,-0.72
5,COc1cccc(C2CCN(CCN3CCC(NC(=O)c4ccc(-c5ccc(C(F)(F)F)cc5)cc4)CC3)CC2)c1,4.19
6,COc1ccc(CNCc2cccc(-c3cccc(-c4nc5cc(F)ccc5[nH]4)c3)c2)cc1,2.28
7,CCOc1cccc(C(=O)Nc2cccc(CN3CCCN(Cc4cccc(O)c4)CC3)c2)c1,4.67
8,Cc1nnc2c(NC(=O)NC(C)C)cc3cc(-c4ccc(CN5CCCCC5)cc4)ccc3n12,56
9,CC(C)c1ccc(CN2CCC(NC(=O)c3ccc(-c4cccc(F)c4)s3)CC2)cc1,1.18
10,Cn1cncc1C(=O)Nc1ccc(-c2cccc(-c3nc4cc(F)ccc4[nH]3)c2)cc1,3.54
11,Cc1cc(N2CCCC2)nc(Nc2ccc(NC(=O)Nc3ccccc3)cc2)n1,2.65
12,CCc1ccc(C2CCN(CCCCNC(=O)c3ccc(NC(=O)c4ccc(Cl)cc4)cc3)CC2)c(OCC(=O)OC)c1,-0.04
13,CCNc1cc(C(=O)N[C@@H](Cc2cc(F)cc(F)c2)[C@H](O)CNCc2cccc(C(F)(F)F)c2)cc(N2CCCCS2(=O)=O)c1,-0.07
14,COc1ccc(-c2cccc(CNCc3ccc(F)cc3)c2)cc1S(=O)(=O)NCCN1CCCC1,7.5
15,NCC1CCCN1Cc1ccc(-c2ccc(-c3nc4cc(C(F)(F)F)ccc4[nH]3)cc2)cc1 (stereo not drawn),3.73
16,CC(C)CNC(=O)c1ccc(-c2cccc(CN3CCC(N4CCCC4)CC3)c2)nc1,2.51
17,Cc1nn(CCOC(=O)NC(NCC2COc3ccccc3O2)C(Cl)(Cl)Cl)cc1[N+](=O)[O-] (stereo not drawn),0.33
18,O=C(/C=C/c1ccc(Cl)c(Cl)c1)NCCCCCN1CCCC(C(=O)Nc2ccc(Cl)cc2)C1 (stereo not drawn),3.76
19,CC(Cl)=CCc1c(C)nc2c(ccc3ccccc32)c1O,4.44

# Biological target: Hexose transporter 1 (Plasmodium falciparum) (UniProt O97467)
# Assay: ST_JUDE_LEISH: Cytotoxicity at 2uM final concentration against transgenic Leishmania Mexicana promastigotes LmPfHT that are glucose transport deficient and complemented with the Plasmodium falciparum hexose transporter. Activity is measured by DNA content using SYBR green in vitro
# Assay type: functional
row,SMILES,inhibition [%]
1,O=C(Nc1ccc(Oc2ccccc2)cc1)N1CCC(CCN2CCC(c3c[nH]c4ccccc34)CC2)CC1,2.98
2,CS(=O)(=O)CCNCc1nc(-c2ccc3ncnc(Nc4ccc(OCc5ccccc5)c(Cl)c4)c3c2)cs1,3.42
3,CCCC[C@H](NC(=O)O[C@H](COc1ccc(OCc2ccccc2)cc1)C(C)(C)C)C(=O)C(=O)Nc1cc[nH]n1,3.22
4,Cc1nc2nc(N)nc(N)c2c(C)c1Cc1ccc(C(N)=O)cc1,1.64
5,Oc1ccccc1N1CCN(c2ccc(-c3nc4ccccc4[nH]3)cn2)CC1,1.99
6,Cc1nc(-c2nc(NCCc3c(C)noc3C)ncc2-c2ccsc2)sc1C,1.58
7,O=C(Nc1cccc([N+](=O)[O-])c1)Nc1ccc(Cl)c(C(F)(F)F)c1,1.56
8,CN1CCN(Cc2c(O)ccc3c(=O)c(Oc4ccc(C(C)(C)C)cc4)c(C(F)(F)F)oc23)CC1,74.1
9,CC(C)Oc1cc2c(cc1NS(=O)(=O)c1ccc(-c3cccs3)cc1)CCN(C)CC2,2.07
10,COc1ccc(-c2cc(C(=O)N[C@@H](CC3CCCCC3)C(=O)NC3CCCc4ccccc43)ccc2O)cc1 (stereo partly drawn),-0.02
11,COc1ccc(Nc2nccc(NCC(O)c3ccc(C(F)(F)F)cc3)n2)cc1 (stereo not drawn),5.27
12,Cc1ccc2ncc(Cl)c(CCN3CCC(NCc4ccc5c(n4)NC(=O)CS5)CC3)c2n1,4.54
13,COCC(=O)Nc1nc2ccccc2[nH]1,2.67
14,COc1ccc2ncc(F)c(CCN3CCC(CNCc4cccc5c4OCO5)CC3)c2n1,1.39
15,NS(=O)(=O)c1cccc(-c2ccc3c(O)ncnc3c2)c1,3.82
16,N=C(N)NC(=O)Nc1ccc(Cl)c([N+](=O)[O-])c1,0.63
17,CC(C)(C)c1ccccc1SC1=C(O)CC2(CCNCC2)OC1=O,0.64
18,Cc1cc(N[C@@H](Cc2ccccc2)C(=O)Nc2ccccc2)nc(NCCN2CCCC2)n1,-2.84
19,O=C(NCC1CCN(Cc2cccc(C(F)(F)F)c2)C1)c1cc(-c2cccc(Cl)c2)cs1 (stereo not drawn),1.37
20,Oc1cccc(Nc2nc(NCc3ccccc3)c3ccccc3n2)c1,19.9

row,SMILES,inhibition [%]
1,Fc1ccc(C=NN=c2cc[nH]c3ccccc23)cc1,13.4
2,N=C(N)NN=Cc1c[nH]c2ccc(-c3ccccc3)cc12,0.13
3,O=C(Nc1nc2cc(S(=O)(=O)NCc3ccc(Cl)c(Cl)c3)ccc2n1CCCN1CCCC1)c1ccc(Cl)cc1,1.6
4,O=C(Nc1ccc(-c2cccc(-c3nc4ccccc4[nH]3)c2)cc1)Nc1ccsc1,4.27
5,COc1cccc(C2CCN(CCN3CCC(NC(=O)c4ccc(-c5ccc(C(F)(F)F)cc5)cc4)CC3)CC2)c1,5.8
6,COc1ccc(CNCc2cccc(-c3cccc(-c4nc5cc(F)ccc5[nH]4)c3)c2)cc1,0.55
7,CCOc1cccc(C(=O)Nc2cccc(CN3CCCN(Cc4cccc(O)c4)CC3)c2)c1,5.58
8,Cc1nnc2c(NC(=O)NC(C)C)cc3cc(-c4ccc(CN5CCCCC5)cc4)ccc3n12,10.5
9,CC(C)c1ccc(CN2CCC(NC(=O)c3ccc(-c4cccc(F)c4)s3)CC2)cc1,-0.01
10,Cn1cncc1C(=O)Nc1ccc(-c2cccc(-c3nc4cc(F)ccc4[nH]3)c2)cc1,3.21
11,Cc1cc(N2CCCC2)nc(Nc2ccc(NC(=O)Nc3ccccc3)cc2)n1,2.28
12,CCc1ccc(C2CCN(CCCCNC(=O)c3ccc(NC(=O)c4ccc(Cl)cc4)cc3)CC2)c(OCC(=O)OC)c1,1.79
13,CCNc1cc(C(=O)N[C@@H](Cc2cc(F)cc(F)c2)[C@H](O)CNCc2cccc(C(F)(F)F)c2)cc(N2CCCCS2(=O)=O)c1,-0.7
14,COc1ccc(-c2cccc(CNCc3ccc(F)cc3)c2)cc1S(=O)(=O)NCCN1CCCC1,8.55
15,NCC1CCCN1Cc1ccc(-c2ccc(-c3nc4cc(C(F)(F)F)ccc4[nH]3)cc2)cc1 (stereo not drawn),1.2
16,CC(C)CNC(=O)c1ccc(-c2cccc(CN3CCC(N4CCCC4)CC3)c2)nc1,2.17
17,Cc1nn(CCOC(=O)NC(NCC2COc3ccccc3O2)C(Cl)(Cl)Cl)cc1[N+](=O)[O-] (stereo not drawn),-0.07
18,O=C(/C=C/c1ccc(Cl)c(Cl)c1)NCCCCCN1CCCC(C(=O)Nc2ccc(Cl)cc2)C1 (stereo not drawn),5.09
19,CC(Cl)=CCc1c(C)nc2c(ccc3ccccc32)c1O,3.06
